We go through 5 compounds from PubChem BioAssay (NCATS).

Assay [1] concerns the target Calcium and integrin-binding protein 1 (Homo sapiens) (UniProt Q99828). The assay can be described thus: Primary qHTS for Identification of Calcium Integrin Binding Protein 1 (CIB1) Competitor (AID 1508620).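 Note: GST tagged CIB1 binding a fluorescein labelled alphaIIb integrin peptide tracer; top concentration of the series differs between compounds; % is set by controls: 0 for no effect and ±100 for the full control effect.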 An outline of the steps:
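Fluorescence polarization competition: GST-tagged CIB1 (1 uM final) preincubated with compound 15 min at room temperature, then FITC-labelled alphaIIb peptide (100 nM final) added. After 15 min at room temperature, polarization read at Ex 480/Em 540.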
Background: Quantitative high-throughput screening tests each substance at several concentrations.

A short description of assay [2]: Primary qHTS for inhibitors of nuclear receptor binding SET domain protein 2 (NSD2) in an isogenic RCH-ACV NSD2 p.E1099K mutant (9B) (AID 1645876). Note: nearly all actives have a fitted effect of over 70% in size. Note: potency is the fitted concentration of half-maximal effect.
Assay [3] deals with Phospholipid hydroperoxide glutathione peroxidase GPX4 (Homo sapiens) (UniProt P36969). The assay can be described thus: Primary qHTS Assay for Inhibitors of Recombinant Selenoprotein Glutathione Peroxidase 4 (GPX4) (AID 1845192). Note: nearly all actives have a fitted effect of over 65% in size. An outline of the steps:
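GR-coupled assay: recombinant GPX4 preincubated 30 min with compound at room temperature; final 200 nM GPX4, 1 mM GSH, 0.5 mM cumene hydroperoxide, 0.5 mM NADPH, 100 nM GR, 0.01% BSA, pH 7.5 Tris. NADPH fluorescence (340/450 nm) read at 0 and 15 min.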

For assay [4], the target named is Luciferin 4-monooxygenase (Photinus pyralis) (UniProt P08659). Briefly: Primary firefly luciferase (FLuc) qHTS assay for identification of artifact compounds. (AID 1845220). Note: nearly all actives have a fitted effect of over 60% in size. The settings on record: outcome: dose series up to 54.1 µM unless noted. An outline of the steps:
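D-luciferin and ATP (10 uM each, final) in Tris acetate buffer pH 7.6 were incubated with compounds for 15 min at room temperature. The reaction was started with 10 nM Photinus pyralis luciferase and luminescence read after 5 min. Percent inhibition was fitted to a 4-parameter Hill equation.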

Assay [5] concerns Nanoluciferase (engineered Oplophorus gracilirostris luciferase). Briefly: Primary Nanoluciferase (NLuc) qHTS assay for identification of artifact compounds. (AID 1845222).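 Note: 0% = DMSO and -100% = no enzyme.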 A digest of the protocol:
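Diluted conditioned medium from NLuc-expressing S16 cells treated with compounds for 15 min at room temperature, then Nano-Glo substrate added; luminescence read after 5 min. Percent inhibition versus no-enzyme and DMSO controls fitted to 4-parameter Hill equation.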

The next assay has as its system CRL-7250. Briefly: Cytotoxic Profiling of Annotated Libraries Using Quantitative High-Throughput Screening (AID 1296008). For max response: % is set by controls: 0 for no effect and ±100 for the full control effect. Note: nearly all actives have a fitted effect of over 60% in size. Note: potency is the fitted concentration of half-maximal effect. As to conditions: Five cell lines viability, CellTiter-Glo ATP luminescence, 48-72 h; max response: active compounds read low. A digest of the protocol:
(§1)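 Cells exposed to compounds for 48 or 72 hr at 37 degrees Celsius. Viability read as ATP-coupled luminescence with CellTiter-Glo after 10 min at room temperature.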

For a further assay, the system named is HEK293. The assay is described as above. The settings on record: Five cell lines viability, CellTiter-Glo ATP luminescence, 48-72 h; max response: active compounds read low. A digest of the protocol:
as §1

A further assay deals with HaCat. The assay is described as above. As to conditions: Five cell lines viability, CellTiter-Glo ATP luminescence, 48-72 h; max response: active compounds read low. An outline of the steps: as §1
A further assay has as its system NIH3T3. The description is as above. The settings on record: Five cell lines viability, CellTiter-Glo ATP luminescence, 48-72 h; max response: active compounds read low. An outline of the steps:
as §1

For another assay, the system named is C33A. Briefly: Primary qHTS to identify gynecologic anti-cancer compounds using libraries of approved drugs and bioactive compounds (AID 1345084). Note: nearly all actives have a fitted effect of over 55% in size. Note: potency is the fitted concentration of half-maximal effect. The settings on record: Gynecologic cancer cell panel viability, ATPlite luminescence, 48 h; series mostly up to 57.5 µM. An outline of the steps:
(§2)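 Five-point cytotoxicity, 48 h drug exposure at 37 C, 5% CO2, on cells seeded 16 h beforehand. ATP content read by ATPlite luminescence.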

For a further assay, the system named is CAOV3. The assay is described as above. The settings on record: Gynecologic cancer cell panel viability, ATPlite luminescence, 48 h; series mostly up to 57.5 µM. An outline of the steps:
as §2
(In general: Cellular ATP, detected with luciferase, serves as a proxy for viable cell number.)

In the next assay the test system is CASKI. The description is as above. As to conditions: Gynecologic cancer cell panel viability, ATPlite luminescence, 48 h; series mostly up to 57.5 µM. An outline of the steps: as §2
The test system of another assay is Hek293T. The assay is described as above. As to conditions: Gynecologic cancer cell panel viability, ATPlite luminescence, 48 h, control line for the selectivity index; series mostly up to 57.5 µM. A digest of the protocol:
as §2

For the next assay, the system named is JEG-3. The description is as above. As to conditions: Gynecologic cancer cell panel viability, ATPlite luminescence, 48 h; series mostly up to 57.5 µM. An outline of the steps: as §2
The test system of another assay is Tov-21-G. Described as above. As to conditions: Gynecologic cancer cell panel viability, ATPlite luminescence, 48 h; series mostly up to 57.5 µM. An outline of the steps: as §2
Assay [6] is described as follows: P-glycoprotein substrates identified in KB-8-5-11 adenocarcinoma cell line, qHTS therapeutic library screen (AID 1346987). Note: nearly all actives have a fitted effect of over 65% in size. Note: potency is the fitted concentration of half-maximal effect. A digest of the protocol: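 KB-8-5-11: colchicine-selected sub-line of KB-3-1 over-expressing P-gp; assay medium lacked colchicine. 72 h drug exposure at 37 degree C, CellTiter-Glo.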
Another assay relates to Es-2. The assay can be described thus: Primary qHTS to identify gynecologic anti-cancer compounds using libraries of approved drugs and bioactive compounds (AID 1345084). Note: nearly all actives have a fitted effect of over 55% in size. Note: potency is the fitted concentration of half-maximal effect. As to conditions: Gynecologic cancer cell panel viability, ATPlite luminescence, 48 h; series mostly up to 57.5 µM. A digest of the protocol: as §2
The test system of the next assay is OV90. The assay is described as above. The settings on record: Gynecologic cancer cell panel viability, ATPlite luminescence, 48 h; series mostly up to 57.5 µM. An outline of the steps:
as §2

The test system of the next assay is PA-1. The description is as above. The settings on record: Gynecologic cancer cell panel viability, ATPlite luminescence, 48 h; series mostly up to 57.5 µM. An outline of the steps: as §2
The subject of another assay is Tov112D. The description is as above. The settings on record: Gynecologic cancer cell panel viability, ATPlite luminescence, 48 h; series mostly up to 57.5 µM. An outline of the steps: as §2

Unmarked numbers belong to inactive results. Records with an inconclusive call do not appear. The source made the active and inactive calls. Calls come from the whole dose curve; as a rule, active = well fitted curve in the direction sought with a large enough effect; inconclusive = small, poorly fitted or top-dose-only effect, or another doubt; inactive = no such curve, though single readings can be large; an effect the other way counts as inactive or inconclusive.

Sequence of Calcium and integrin-binding protein 1 (Homo sapiens) (Q99828 whole entry, looked up): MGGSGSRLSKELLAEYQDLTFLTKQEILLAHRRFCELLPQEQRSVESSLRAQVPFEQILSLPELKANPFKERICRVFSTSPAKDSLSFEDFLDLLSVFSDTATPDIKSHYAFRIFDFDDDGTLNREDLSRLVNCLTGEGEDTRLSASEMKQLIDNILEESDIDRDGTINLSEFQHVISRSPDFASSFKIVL
Sequence of Phospholipid hydroperoxide glutathione peroxidase GPX4 (Homo sapiens) (P36969 whole entry, looked up): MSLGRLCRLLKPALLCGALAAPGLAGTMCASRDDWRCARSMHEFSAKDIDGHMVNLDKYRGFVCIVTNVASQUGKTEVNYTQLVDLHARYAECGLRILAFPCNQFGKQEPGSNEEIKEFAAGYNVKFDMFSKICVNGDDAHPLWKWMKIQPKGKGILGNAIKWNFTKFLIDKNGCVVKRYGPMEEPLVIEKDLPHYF

Take `C[C@@]1(CO)[C@H](O)CC[C@@]2(C)[C@H]1CC[C@H]1C[C@@H]3C[C@@]12CC[C@]3(O)CO`: the Potency entry (in assay [1]; in assay [3]; in [5]; in the assay with C33A; in the assay on CAOV3; with CASKI) was “inactive” each time. Further, the Potency result with Hek293T, with JEG-3 and with Tov-21-G was “inactive” in each case. In addition, the Potency in assay [2] is 3190 nM (active); in the assay on HEK293, 2550 nM (active); in the assay on HaCat, 9040 nM (active); in the assay on NIH3T3, 6400 nM (active). In addition, in assay [4], the compound was called inactive. Moreover, in the assay on CRL-7250, the max response was -2.86%.

Turning to `CC1=CC2/C=C(\C)CCCC(O)/C=C/C(=O)OC23C(=O)NC(CC(C)C)C3C1C` (centres undefined), the Potency entry (in [6]; in [1]; in [2]; in assay [3]; in assay [5]; in the assay with C33A) was “inactive” each time. Further, the Potency entry with CAOV3, in the assay on Es-2, in the assay with Hek293T, in the assay on JEG-3, in the assay on OV90 and with PA-1 was “inactive” in each case. The Potency entry in the assay with Tov-21-G and in the assay with Tov112D was “inactive” each time. For the same compound, the compound was called inactive (in assay [4]; in the assay on CRL-7250). Also, the max response with HEK293 is -0.114%; with HaCat, -3.87%; in the assay on NIH3T3 it was 1.49%.

Consider `C[C@]12CC[C@H]3[C@@H](CCC4=C/C(=N/OCC(=O)O)CC[C@@]43C)[C@@H]1CC[C@@H]2O`, for which the Potency entry (in assay [1]; in [2]; in [3]; in assay [5]; in the assay with C33A; in the assay on CAOV3) was “inactive” in each case. Moreover, the Potency entry with CASKI, with Es-2, with Hek293T, with JEG-3, in the assay with OV90 and in the assay with PA-1 was “inactive” throughout. Also, the Potency result in the assay with Tov-21-G and with Tov112D was “inactive” throughout. In addition, the outcome in assay [4] was inactive. The max response with CRL-7250 is -2.05%; with HEK293 it was -5.05%; in the assay with HaCat it was -24.1%; in the assay with NIH3T3, 3.02%.

With `C[C@]12CC[C@H](O)C[C@H]1CC[C@@H]1[C@@H]2[C@H](O)C(=O)[C@]2(C)[C@@H](c3ccc(=O)oc3)CC[C@]12O`, the Potency in assay [6] is 25.9 nM (active); in assay [2], 20.5 nM (active); with CRL-7250, 41.1 nM (active); in the assay on HEK293 it was 32.6 nM (active); in the assay with HaCat, 130 nM (active); in the assay with CASKI, 398 nM (active). The Potency in the assay on Es-2 was 89.1 nM (active); in the assay with OV90, 282 nM (active); with PA-1 it was 79.4 nM (active). For the same compound, the Potency entry in [3] and in [5] was “inactive” throughout. The outcome in assay [4] was inactive. Besides, the max response in the assay with NIH3T3 was -1.67%.

For `C=CC/C=C\C/C=C\CCCCCCCc1cc(O)cc(O)c1`, the Potency entry (in assay [6]; in assay [3]; in assay [5]; in the assay with C33A; in the assay with CAOV3; in the assay with CASKI) was “inactive” each time. The Potency entry with Es-2, in the assay on Hek293T, in the assay on JEG-3, in the assay on OV90, with PA-1 and with Tov-21-G was “inactive” each time. For the same compound, in the assay with Tov112D, the Potency result is “inactive”. Further, the outcome (in assay [4]; with HaCat) was inactive. For the same compound, the max response is -22.2% in the assay with CRL-7250, -20.2% in the assay on HEK293 and -20.8% with NIH3T3.
